Results from the supplement of paper PMC11732987, “Enantioselective OTUD7B fragment discovery through chemoproteomics screening and high-throughput optimisation” (Communications Chemistry, 2025).

Key:
Test in all cases: log2 ratio of Biotin-Ahx-Ub-VS probe labelling (fragment/DMSO); higher = less target engagement (more negative = stronger competition), active = hit call of the paper (q ≤ 0.05, log2 ratio ≤ -1)
Conditions in all cases: compound concentration: 200 uM; treatment time: 3 h
USP9X = USP9X (UniProt Q93008)
Outline: (§1)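 HEK293T lysate (495 µg per sample, in Tris/CHAPS/IGEPAL buffer with protease inhibitors) was treated in triplicate with fragment at 200 µM or with DMSO for 3 h. It was then treated with Biotin-Ahx-Ub-VS (0.5 µM final) for 1 h. Labelled DUBs were NeutrAvidin-enriched, digested with LysC and trypsin, and run by diaPASEF LC-MS/MS. Spectronaut label-free quantities were global-median-normalised. Values are average log2 ratios fragment/DMSO by unpaired t-test, using proteins with ≥2 unique peptides.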

UniProt O00487 = biological target: UniProt O00487
Outline: as §1

UniProt O00507 = biological target: UniProt O00507
Outline: as §1

UniProt P51784 = biological target: UniProt P51784
Outline: as §1

UniProt Q5T2D3 = biological target: T1, UniProt Q5T2D3
T1 sequence (whole entry): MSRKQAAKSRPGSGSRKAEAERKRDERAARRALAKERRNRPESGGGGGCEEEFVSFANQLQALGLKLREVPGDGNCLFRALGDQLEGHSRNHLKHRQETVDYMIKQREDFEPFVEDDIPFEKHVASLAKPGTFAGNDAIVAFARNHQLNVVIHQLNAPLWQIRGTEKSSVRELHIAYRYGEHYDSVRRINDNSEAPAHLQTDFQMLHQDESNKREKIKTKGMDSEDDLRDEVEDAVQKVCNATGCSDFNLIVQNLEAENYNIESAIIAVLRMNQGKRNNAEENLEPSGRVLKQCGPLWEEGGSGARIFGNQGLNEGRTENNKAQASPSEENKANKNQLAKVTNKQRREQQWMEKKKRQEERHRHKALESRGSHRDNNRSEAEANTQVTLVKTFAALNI
Outline: as §1

UniProt Q8TE49 = biological target: T2, UniProt Q8TE49
T2 sequence (whole entry): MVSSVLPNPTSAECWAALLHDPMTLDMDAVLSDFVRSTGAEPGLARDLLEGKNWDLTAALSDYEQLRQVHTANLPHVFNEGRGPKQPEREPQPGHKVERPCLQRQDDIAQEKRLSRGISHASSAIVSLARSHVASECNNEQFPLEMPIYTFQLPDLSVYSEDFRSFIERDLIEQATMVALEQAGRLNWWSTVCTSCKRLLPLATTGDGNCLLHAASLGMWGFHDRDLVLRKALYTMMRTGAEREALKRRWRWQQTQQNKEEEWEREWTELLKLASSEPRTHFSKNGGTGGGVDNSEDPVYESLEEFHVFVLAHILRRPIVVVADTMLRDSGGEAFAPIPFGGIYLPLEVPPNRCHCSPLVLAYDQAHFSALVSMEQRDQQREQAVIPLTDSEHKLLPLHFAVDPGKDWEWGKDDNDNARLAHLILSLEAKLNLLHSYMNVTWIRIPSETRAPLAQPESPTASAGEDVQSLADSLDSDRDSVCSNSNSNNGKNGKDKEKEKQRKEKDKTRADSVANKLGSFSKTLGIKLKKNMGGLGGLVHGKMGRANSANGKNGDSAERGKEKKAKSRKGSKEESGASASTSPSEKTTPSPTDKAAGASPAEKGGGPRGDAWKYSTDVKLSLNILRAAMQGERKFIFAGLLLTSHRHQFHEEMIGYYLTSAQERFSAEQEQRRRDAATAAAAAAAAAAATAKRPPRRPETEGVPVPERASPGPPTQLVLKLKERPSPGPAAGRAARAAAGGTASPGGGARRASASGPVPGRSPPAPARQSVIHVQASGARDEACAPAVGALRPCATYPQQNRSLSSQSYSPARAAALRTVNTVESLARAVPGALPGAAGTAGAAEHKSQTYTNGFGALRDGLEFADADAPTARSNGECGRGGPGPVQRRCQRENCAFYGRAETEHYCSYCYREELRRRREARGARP
Outline: as §1

UniProt Q9P2H5 = biological target: T3, UniProt Q9P2H5
T3 sequence (whole entry): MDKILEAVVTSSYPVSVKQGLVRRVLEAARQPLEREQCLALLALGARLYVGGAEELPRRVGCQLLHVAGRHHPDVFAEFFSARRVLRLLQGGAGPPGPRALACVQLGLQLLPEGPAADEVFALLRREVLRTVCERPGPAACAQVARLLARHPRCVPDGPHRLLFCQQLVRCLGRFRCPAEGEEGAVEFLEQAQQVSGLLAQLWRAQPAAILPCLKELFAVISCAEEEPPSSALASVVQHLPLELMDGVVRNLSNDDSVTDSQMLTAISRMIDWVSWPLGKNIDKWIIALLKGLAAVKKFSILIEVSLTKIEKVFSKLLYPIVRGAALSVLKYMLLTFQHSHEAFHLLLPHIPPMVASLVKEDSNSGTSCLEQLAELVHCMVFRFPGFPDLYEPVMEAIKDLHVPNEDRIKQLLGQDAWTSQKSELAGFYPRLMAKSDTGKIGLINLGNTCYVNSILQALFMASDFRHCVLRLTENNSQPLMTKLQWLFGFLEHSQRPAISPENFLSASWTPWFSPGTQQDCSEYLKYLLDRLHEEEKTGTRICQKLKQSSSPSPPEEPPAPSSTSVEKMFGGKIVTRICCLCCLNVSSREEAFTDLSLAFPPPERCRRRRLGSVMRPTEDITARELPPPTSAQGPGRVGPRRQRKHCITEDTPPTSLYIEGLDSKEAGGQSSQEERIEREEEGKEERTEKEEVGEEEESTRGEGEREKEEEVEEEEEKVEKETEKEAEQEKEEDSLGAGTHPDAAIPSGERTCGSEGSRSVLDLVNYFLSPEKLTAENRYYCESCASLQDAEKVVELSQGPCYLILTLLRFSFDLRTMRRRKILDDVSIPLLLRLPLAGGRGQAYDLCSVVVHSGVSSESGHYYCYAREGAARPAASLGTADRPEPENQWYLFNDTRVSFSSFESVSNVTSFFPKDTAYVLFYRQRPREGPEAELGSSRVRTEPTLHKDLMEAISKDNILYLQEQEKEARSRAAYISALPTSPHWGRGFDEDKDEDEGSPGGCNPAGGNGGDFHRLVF
Outline: as §1

UniProt Q9UGI0 = biological target: T4, UniProt Q9UGI0
T4 sequence (whole entry): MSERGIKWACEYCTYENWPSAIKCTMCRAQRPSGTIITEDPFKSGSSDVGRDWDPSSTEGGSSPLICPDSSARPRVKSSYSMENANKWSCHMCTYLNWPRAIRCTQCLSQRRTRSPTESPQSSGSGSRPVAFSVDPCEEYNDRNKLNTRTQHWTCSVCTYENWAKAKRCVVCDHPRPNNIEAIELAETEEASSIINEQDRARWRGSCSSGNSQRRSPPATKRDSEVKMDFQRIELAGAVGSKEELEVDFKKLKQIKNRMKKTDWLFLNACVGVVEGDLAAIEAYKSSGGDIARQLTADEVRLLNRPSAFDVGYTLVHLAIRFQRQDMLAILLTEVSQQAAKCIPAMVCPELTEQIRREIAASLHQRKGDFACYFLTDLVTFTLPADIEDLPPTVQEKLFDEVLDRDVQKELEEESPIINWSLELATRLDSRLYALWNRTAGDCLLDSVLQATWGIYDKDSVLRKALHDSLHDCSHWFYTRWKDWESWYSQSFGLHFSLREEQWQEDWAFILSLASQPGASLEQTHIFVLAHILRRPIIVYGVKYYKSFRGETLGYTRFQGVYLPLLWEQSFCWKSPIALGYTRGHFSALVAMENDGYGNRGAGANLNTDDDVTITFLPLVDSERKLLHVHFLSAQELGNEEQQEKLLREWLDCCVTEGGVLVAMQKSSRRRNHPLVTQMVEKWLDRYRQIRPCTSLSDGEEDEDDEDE
Outline: as §1

YOD1 = biological target: T5, YOD1 (UniProt Q5VVQ6)
T5 sequence (whole entry): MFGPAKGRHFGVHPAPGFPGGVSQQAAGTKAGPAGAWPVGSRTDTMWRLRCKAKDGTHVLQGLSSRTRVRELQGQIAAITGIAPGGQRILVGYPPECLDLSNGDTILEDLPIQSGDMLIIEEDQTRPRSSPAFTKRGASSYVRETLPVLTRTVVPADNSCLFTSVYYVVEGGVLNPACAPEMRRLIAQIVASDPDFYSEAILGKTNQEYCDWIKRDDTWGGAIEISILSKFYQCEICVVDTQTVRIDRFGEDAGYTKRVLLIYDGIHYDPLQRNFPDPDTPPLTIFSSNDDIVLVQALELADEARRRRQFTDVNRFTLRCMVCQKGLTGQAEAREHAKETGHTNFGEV
Outline: as §1

Measured: log2 ratio of Biotin-Ahx-Ub-VS probe labelling

UniProt P51784, sequence (P51784 whole entry): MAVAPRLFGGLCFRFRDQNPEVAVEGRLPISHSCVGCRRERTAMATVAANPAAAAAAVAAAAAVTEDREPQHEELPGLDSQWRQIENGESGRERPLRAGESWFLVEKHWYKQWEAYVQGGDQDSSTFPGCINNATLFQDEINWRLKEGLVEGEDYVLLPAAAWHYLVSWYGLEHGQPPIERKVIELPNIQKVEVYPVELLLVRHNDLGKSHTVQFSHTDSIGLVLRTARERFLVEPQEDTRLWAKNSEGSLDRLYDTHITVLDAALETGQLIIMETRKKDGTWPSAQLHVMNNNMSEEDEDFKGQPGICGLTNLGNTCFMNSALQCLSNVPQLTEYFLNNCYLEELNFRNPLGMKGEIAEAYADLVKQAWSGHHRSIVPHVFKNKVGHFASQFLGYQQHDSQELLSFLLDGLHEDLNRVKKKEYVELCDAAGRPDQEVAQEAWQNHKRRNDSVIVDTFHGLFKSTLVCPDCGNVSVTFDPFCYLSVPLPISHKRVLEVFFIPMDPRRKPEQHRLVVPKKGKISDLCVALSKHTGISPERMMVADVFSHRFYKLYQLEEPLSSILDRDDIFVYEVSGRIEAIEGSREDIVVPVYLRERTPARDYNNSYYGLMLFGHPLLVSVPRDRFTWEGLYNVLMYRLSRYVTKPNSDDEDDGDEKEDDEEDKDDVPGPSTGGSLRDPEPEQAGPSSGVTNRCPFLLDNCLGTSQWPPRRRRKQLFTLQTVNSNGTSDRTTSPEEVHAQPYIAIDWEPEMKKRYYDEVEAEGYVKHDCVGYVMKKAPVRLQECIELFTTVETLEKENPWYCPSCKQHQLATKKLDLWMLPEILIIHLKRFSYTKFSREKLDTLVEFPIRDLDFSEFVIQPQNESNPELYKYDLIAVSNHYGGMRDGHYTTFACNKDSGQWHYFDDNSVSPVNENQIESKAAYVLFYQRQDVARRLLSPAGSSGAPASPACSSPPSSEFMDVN
USP9X, sequence (Q93008 whole entry, the tested form may be a part): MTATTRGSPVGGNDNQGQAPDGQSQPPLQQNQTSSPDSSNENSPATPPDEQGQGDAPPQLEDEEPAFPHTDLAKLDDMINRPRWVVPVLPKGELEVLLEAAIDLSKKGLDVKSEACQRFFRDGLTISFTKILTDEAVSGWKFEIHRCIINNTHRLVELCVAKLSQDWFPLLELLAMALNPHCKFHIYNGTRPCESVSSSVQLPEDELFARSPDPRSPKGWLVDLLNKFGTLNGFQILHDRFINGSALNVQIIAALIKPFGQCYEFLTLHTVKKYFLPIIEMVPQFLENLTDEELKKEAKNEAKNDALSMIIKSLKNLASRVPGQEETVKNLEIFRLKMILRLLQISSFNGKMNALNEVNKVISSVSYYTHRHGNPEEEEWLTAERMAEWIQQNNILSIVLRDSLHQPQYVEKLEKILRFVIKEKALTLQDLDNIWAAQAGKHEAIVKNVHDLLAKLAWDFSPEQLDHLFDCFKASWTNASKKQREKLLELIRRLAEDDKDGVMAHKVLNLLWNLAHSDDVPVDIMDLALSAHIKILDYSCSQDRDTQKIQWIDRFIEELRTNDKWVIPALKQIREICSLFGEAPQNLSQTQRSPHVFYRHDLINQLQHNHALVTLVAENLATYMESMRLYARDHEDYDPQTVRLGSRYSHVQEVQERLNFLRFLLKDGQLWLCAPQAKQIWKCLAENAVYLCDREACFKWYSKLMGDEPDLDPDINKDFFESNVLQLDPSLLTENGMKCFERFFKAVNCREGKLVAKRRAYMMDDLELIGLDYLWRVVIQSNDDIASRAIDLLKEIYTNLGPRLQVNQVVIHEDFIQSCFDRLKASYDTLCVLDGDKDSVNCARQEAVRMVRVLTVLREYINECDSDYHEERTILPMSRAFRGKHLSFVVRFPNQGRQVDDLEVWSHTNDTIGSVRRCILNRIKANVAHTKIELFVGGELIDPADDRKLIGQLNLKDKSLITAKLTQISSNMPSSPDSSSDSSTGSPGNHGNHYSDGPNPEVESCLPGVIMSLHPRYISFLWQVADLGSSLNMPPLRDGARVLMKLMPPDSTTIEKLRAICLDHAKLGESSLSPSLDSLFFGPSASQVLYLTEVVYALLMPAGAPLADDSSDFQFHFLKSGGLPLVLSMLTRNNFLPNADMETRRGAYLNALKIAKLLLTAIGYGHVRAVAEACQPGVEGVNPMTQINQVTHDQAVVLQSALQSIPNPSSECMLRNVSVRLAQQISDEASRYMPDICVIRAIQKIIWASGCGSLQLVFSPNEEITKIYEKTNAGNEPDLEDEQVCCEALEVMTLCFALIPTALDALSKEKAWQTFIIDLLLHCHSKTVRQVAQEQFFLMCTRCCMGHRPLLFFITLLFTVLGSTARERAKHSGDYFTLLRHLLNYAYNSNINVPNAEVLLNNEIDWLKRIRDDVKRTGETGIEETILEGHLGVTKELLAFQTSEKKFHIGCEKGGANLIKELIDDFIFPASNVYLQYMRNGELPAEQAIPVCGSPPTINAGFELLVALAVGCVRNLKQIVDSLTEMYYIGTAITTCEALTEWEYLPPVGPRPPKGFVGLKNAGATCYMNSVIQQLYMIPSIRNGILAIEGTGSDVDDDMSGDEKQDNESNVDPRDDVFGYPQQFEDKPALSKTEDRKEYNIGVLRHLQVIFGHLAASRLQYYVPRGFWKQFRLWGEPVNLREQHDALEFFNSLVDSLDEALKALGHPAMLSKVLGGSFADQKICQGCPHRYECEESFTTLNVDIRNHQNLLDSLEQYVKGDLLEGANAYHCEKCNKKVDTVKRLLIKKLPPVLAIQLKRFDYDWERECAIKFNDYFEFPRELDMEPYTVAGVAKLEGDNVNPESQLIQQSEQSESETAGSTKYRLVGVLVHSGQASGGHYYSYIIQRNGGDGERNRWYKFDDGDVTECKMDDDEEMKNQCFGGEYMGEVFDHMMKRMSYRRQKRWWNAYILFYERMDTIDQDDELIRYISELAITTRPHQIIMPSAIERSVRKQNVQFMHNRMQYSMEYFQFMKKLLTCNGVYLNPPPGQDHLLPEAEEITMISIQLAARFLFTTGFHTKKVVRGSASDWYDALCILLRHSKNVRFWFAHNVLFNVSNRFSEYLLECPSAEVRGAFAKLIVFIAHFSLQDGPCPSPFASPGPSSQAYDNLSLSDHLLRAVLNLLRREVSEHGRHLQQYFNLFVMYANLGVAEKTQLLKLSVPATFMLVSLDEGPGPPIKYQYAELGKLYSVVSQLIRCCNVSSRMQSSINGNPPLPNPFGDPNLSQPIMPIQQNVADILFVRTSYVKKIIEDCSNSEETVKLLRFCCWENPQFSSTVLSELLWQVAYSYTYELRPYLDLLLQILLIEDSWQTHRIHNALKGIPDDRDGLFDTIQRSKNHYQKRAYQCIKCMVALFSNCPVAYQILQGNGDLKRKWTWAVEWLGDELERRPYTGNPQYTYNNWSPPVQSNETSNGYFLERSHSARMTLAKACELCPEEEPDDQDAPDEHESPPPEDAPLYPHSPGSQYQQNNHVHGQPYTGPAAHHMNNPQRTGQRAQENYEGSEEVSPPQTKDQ
UniProt O00487, sequence (O00487 whole entry): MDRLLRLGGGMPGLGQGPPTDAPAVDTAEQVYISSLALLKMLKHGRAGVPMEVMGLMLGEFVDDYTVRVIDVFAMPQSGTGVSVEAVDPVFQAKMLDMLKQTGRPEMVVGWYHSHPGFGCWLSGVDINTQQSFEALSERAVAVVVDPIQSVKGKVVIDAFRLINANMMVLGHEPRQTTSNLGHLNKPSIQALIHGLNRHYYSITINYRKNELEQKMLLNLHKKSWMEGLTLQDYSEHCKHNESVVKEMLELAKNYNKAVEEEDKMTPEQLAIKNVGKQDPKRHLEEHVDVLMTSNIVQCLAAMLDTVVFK

NC(=O)C1CCCCN1C(=O)CCl (centres undefined)
inactive: USP9X -0.213 | UniProt O00487 -0.0664 | UniProt O00507 0.156 | UniProt P51784 -0.0148 | UniProt Q5T2D3 -0.206 | UniProt Q9P2H5 -0.204 | UniProt Q9UGI0 -0.866 | YOD1 0.154
active: UniProt Q8TE49 -1.95
